In the library only some 4.1% were active in any assay of this set; here they are far more common.
TROY NFkB inh: inhibitors of TROY-driven NF-kB signaling, primary screen, Q293 LMP1-TROYcd cells, NF-kB luciferase, uHTS; inhibition, % at 10 µM; Q293 LMP1-TROYcd NF-kB luciferase reporter, 4 h; AID 1347056, 2019; actives 0.98% (n = 360,000);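 active means compounds whose plate-normalised and pattern-corrected inhibition of the luciferase reporter signal at the single screening dose is 50% or more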
TWEAK-Fn14 inh: inhibitors of TWEAK-Fn14 signaling, primary screen, luciferase reporter cells, uHTS; actives 2% (n = 360,000); inhibition, % at 10 µM; TWEAK-stimulated Fn14 reporter cells, luciferase luminescence, 8 h; in the data active means inhibition above about 50%
EBV LMP1 NFkB: EBV LMP1-driven NF-kappaB luciferase reporter inhibitors, primary screen, cell-based, luminescence, single point; LMP1-induced NF-kappaB luciferase reporter cells; inhibition, % at 12.5 µM; actives 0.69% (n = 350,000); AID 504558, 2011; in the data active means inhibition above about 41%; inconclusive means no clear call, values can overlap the other calls;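 further: 0% = neutral control wells and 100% = reference inhibitor control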
Peg3 prom inh: Peg3 promoter-driven luciferase inhibitors, primary screen, cell-based, HeLa, luciferase luminescence; HeLa PEG-Prom luciferase reporter, overnight; inhibition, % at 20 µM; actives 1.7% (n = 360,000);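 active means inhibition of at least 50% at 20 µM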
MITF TRPM1 inh: inhibitors of MITF-dependent TRPM1 promoter reporter, primary screen, cell-based, SK-MEL-5, single point, luciferase; actives 0.83% (n = 330,000); inhibition, % at 12.5 µM; AID 488899, 2010; SK-MEL-5 TRPM1 promoter luciferase, 24 h;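 active means mean inhibition across replicates of 60% or more, whatever share of single replicates reaches that level; inconclusive means some that reach 60%, reason not given; inactive means mean inhibition across replicates below 60%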
Shn3 3UTR inh: reduction of Shn3 3'UTR firefly luciferase signal, primary screen, Schnurri-3 inhibitor project, cell-based, Clone20 osteoblasts, set 2; Clone20 osteoblast Shn3 3'UTR firefly luciferase, 24 h; inhibition, % at 12.5 µM; actives 0.52% (n = 360,000); AID 588674, 2011;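 active means mean inhibition of at least 75% with every replicate also reaching 75%; inconclusive means mean inhibition at least 75% but some replicate below; inactive means mean inhibition below 75%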;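 further: 0% = median of neutral control wells and 100% = pilot-screen positive control compound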
An asterisk follows results filed as active; u = inconclusive; x = not tested or not shown; ! = a repeat was not active.

SMILES	TROY NFkB inh	TWEAK-Fn14 inh	EBV LMP1 NFkB	Peg3 prom inh	MITF TRPM1 inh	Shn3 3UTR inh
O=C(c1cccs1)N1CCN(C(=O)c2cccs2)C1=S	28.7	70.3*	1.7	99.2*	23.0	41.8
Nc1cccnc1S(=O)(=O)c1cccc(C(F)(F)F)c1	20.4	-16.9	-2.4	12.4	0.3	6.7
O=C(NN=C1CCN(Cc2ccccc2)CC1)c1ccccc1	-17.2	-11.8	-2.5	5.5	0.4	-10.6
COc1ccc2c(=O)c(-c3nc(C)cs3)coc2c1	22.9	79.3*	14.6	-28.1	6.9	-5.6
COc1cc(OC)c(N(C)S(=O)(=O)c2cccc(C(=O)Nc3nccs3)c2)cc1Cl	39.2	30.8	-10.0	51.1*	0.5	31.1
CCOc1ccc(N2C(=O)S/C(=C\c3ccc(O)c(OC)c3)C2=O)cc1	3.1	4.2	5.5	-19.2	-16.7	7.5
O=C(Nc1ccccc1)N1CCSCC1	x	73.0*	-4.9	13.6	-9.6	-22.3
COc1ccc2cc3cc(C(=O)Nc4ccc5c(c4)OCCO5)oc3nc2c1	5.5	-32.6	7.7	-10.6	-10.1	14.2
COc1ccc(-c2cc(C(=O)N3CCN(S(=O)(=O)c4ccccc4)CC3)[nH]n2)cc1	2.1	-5.6	-7.6	3.3	-6.3	-11.7
Cc1nc2ccc(NC(=O)c3ccc(S(=O)(=O)N(C)c4ccccc4)cc3)cc2s1	55.7*	58.1*	6.9	67.2*	18.4	33.6
CC1CCCC(NC(=O)NC(=O)CCl)C1C (centres undefined)	-6.4	2.9	10.3	51.4*	71.1*	-1.4
Cc1ccc(NC(=O)CN2C(=O)NC(Cc3ccccc3)C2=O)cc1 (centres undefined)	-8.8	3.8	2.8	21.0	8.2	-21.9
Cc1ccc(-c2nc3ccccc3[nH]2)cc1NC(=O)c1ccc2c(c1)OCO2	-5.8	1.1	1.5	-7.5	-30.2	-2.8
Cc1ccc(-n2nnnc2Sc2ccc(S(=O)(=O)NCCN(C)C)cc2[N+](=O)[O-])cc1	33.1	97.2*	46.7*	100.3*	91.7*	-46.1
Cc1ccccc1OCC(O)Cn1c(=N)n(Cc2ccccc2)c2ccccc21 (centres undefined)	11.4	-0.2	-3.9	110.4*	17.7	87.2*
Cn1cnnc1SCC(C)(C)NS(=O)(=O)c1ccc(Cl)cc1	12.3	13.7	-1.2	12.7	8.9	-84.3
CN(C)Cc1c(C(=O)N/N=C/C2CC=CCC2)nnn1-c1nonc1N (centres undefined)	4.9	3.0	-6.0	6.3	1.3	2.5
CC1OC(COCc2ccccc2)Cc2[nH][nH]c(=O)c21 (centres undefined)	-25.2	4.7	x	x	x	x
COc1ccc(N2CCN(C(=O)CSc3ncccc3-c3nc4ccccc4[nH]3)CC2)cc1	4.3	32.3	10.8	-10.1	18.5	26.3
CC1=C/C(=N\OS(=O)(=O)c2ccccc2)C(C(C)C)=CC1=O	14.5	49.1	5.8	95.7*	9.5	67.8
Cc1ccc(-c2ccccc2)n1-c1ccc(C(=O)O)cc1	-45.0	1.6	6.7	-8.8	-12.3	-9.4
CCOC(=O)C1CCN(C(=O)CCc2c(C)nc3cc(-c4ccccc4)nn3c2C)CC1	-34.5	1.7	6.2	-50.3	30.1	31.7
Cc1cc(C(=O)CN2C(=O)C3CC=CCC3C2=O)c(C)n1-c1ccccc1 (centres undefined)	-15.1	55.5*	-8.5	-227.6	-37.2	-110.2
CCOC(=O)c1oc2ccccc2c1CSc1nnc(-c2ccco2)o1	1.9	58.5*	2.4	3.1	6.3	1.9
OC(c1cc(-c2ccc(C(F)(F)F)cc2)nc(C(F)(F)F)c1)C1CCCCN1 (centres undefined)	31.7	-3.2	-11.7	109.2*	100.0*	96.5*
SMILES	TROY NFkB inh	TWEAK-Fn14 inh	EBV LMP1 NFkB	Peg3 prom inh	MITF TRPM1 inh	Shn3 3UTR inh
O=C(CSc1c2c(nc3ccc(Cl)cc13)CCCC2)N1CCN(C(=O)c2ccco2)CC1	-6.7	12.1	3.5	25.5	58.7	92.8*
COc1ccc2nc3cc(Cl)ccc3c(Nc3ccc(O)c(CN4CCN(C)CC4)c3)c2c1	-84.6	-111.6	3.6	95.0*	105.9*	-6.0
Cn1c(=O)c2cc(S(=O)(=O)Nc3cc(C(=O)O)cc(C(=O)O)c3)ccc2n(C)c1=O	2.4	-5.3	7.5	12.2	9.1	5.3
CSCC[C@H](NC(=O)Cc1c(C)c2cc3c(C)c(C)oc3cc2oc1=O)C(=O)N[C@@H](C(=O)O)c1ccccc1	3.7	6.7	x	-6.9	x	0.4
CCOc1ccc(NC(=O)CSc2ncc(-c3ccc(F)cc3)n2Cc2ccco2)cc1	14.6	-19.4	0.1	10.9	7.9	18.7
Cc1ccc(C23CC4CC(CC(CN)(C4)C2)C3)cc1	-7.9	0.7	-21.0	103.0*	11.9	12.7
COc1ccc(OCC(O)CNCCOc2ccccc2OC)c(C(C)(C)C)c1 (centres undefined)	0.5	15.6	4.3	62.8*	-2.7	83.6
CCNC(=O)C1(C)CCN(C(=O)C(c2ccccc2)c2ccccc2)C1 (centres undefined)	9.9	24.3	x	9.6	x	14.8
Oc1ccc(/C=N/Nc2ccnc3cc(Cl)ccc23)cc1O	0.6	-79.6	-2.6	74.0*	8.3	56.3
O=C(CCl)Nc1cccc(S(=O)(=O)NC2=NCCCCC2)c1	4.2	-0.1	-60.0	51.1*	75.6*	-13.9
CCn1c(C)c(Br)c(=O)c(C(=O)OC)c1-c1ccc(Cl)cc1	-0.2	-6.2	1.0	14.2	0.2	-29.4
CCOc1ccc(Br)cc1S(=O)(=O)NCCN1CCCC1	-7.3	-23.1	-4.1	3.5	-12.3	-8.1
CCOC(=O)/C(=C\c1ccc(Cl)cc1)c1nc2sc(C)c(C)c2c(=O)[nH]1	53.2*	103.8*	6.3	108.3*	78.5*	23.3
CCOc1ccc(/C=C2\CCC(C3CCCC3)C2=O)cc1OC (centres undefined)	-48.7	-20.2	-14.6	-70.5	-40.5	15.9
Clc1ccc(C(c2nnnn2C2CCCC2)N2CCN(c3nc4ccccc4s3)CC2)cc1 (centres undefined)	59.2*	73.9*	-5.3	18.2	5.5	8.6
Cc1ccc(NC(=O)C2CCN(S(=O)(=O)c3ccc(C(C)(C)C)cc3)CC2)cc1S(=O)(=O)N1CCOCC1	21.4	20.8	-3.0	19.2	5.1	17.4
O=C(c1ccc([N+](=O)[O-])o1)N1CCN(c2nc3c(F)cc(F)cc3s2)CC1	-4.1	21.9	-24.4	-5.1	79.3*	25.7
CCCCCCCCCCOC(=O)Cn1c(COc2ccc(OC)cc2)[n+](C)c2ccccc21	65.2*!	61.6*	-4.0	105.3*	85.5*	94.1*!
Cc1[nH]c(=O)[nH]c(=O)c1NC(=O)c1ccccc1[N+](=O)[O-]	3.6	0.1	1.7	-0.8	x	-9.7
O=C1c2cccc3c([N+](=O)[O-])ccc(c23)C(=O)N1c1ccc(Cl)cn1	61.8*	6.8	8.7	105.4*	34.1	58.1
